# Measured values reported in PubChem BioAssay (EPA / NIEHS).
# Records with an inconclusive call do not appear. Some compounds were tested as several samples or in several runs, with calls that do not always agree. Active and inactive are the calls of the source. How the source made its calls: active means hit-call score of the fitted dose curve at least 0.9, where 1 is the maximum; inconclusive means response in the unintended direction; inactive means score below 0.9.
# Target: zebrafish Thyroid Hormone Receptor alpha (TRa), thraa (gene 30670) (UniProt Q98867)
# Test: ATG_zfTRa_XSP2: Attagene TRANS-FACTORIAL Multi-Species (XSP1) HepG2 Assay for zebrafish Thyroid Hormone Receptor alpha (TRa) (AID 2283832);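 further: actives raise zebrafish TRa-Gal4 reporter transcript above DMSO baseline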
# Description: ATG_XSP2_multi-species_TRANS is a cell-based, multiplexed assay created by modifying the existing Attagene TRANS-FACTORIAL system to include a panel of nuclear receptors from some or all the following species: human (Homo sapiens), mouse (Mus musculus), frog (Xenopus laevis), zebrafish (Danio rerio), chicken (Gallus gallus), and turtle (Chrysemys picta). The ECOTOX-FACTORIAL format uses HepG2, a human liver cell line, with measurements taken at 24 hours after chemical dosing in a 24-well plate. Xsp2 included 3 nM 6-alpha-fluorotestosterone and 1.5 nM norgestrel to stimulate the androgen receptor.ATG_zfTRa_XSP2 is one of 29 assay components measured or calculated from the ATG_XSP2_multi-species_TRANS assay. It is designed to make measurements of mRNA induction, a form of inducible reporter, as detected with fluorescence intensity signals by Reverse transcription polymerase chain reaction (RT-PCR) and Capillary electrophoresis technology.The assay endpoint ATG_zfTRa_XSP2 was analyzed in the positive analysis fitting direction relative to DMSO as the negative control and baseline of activity. Using a type of inducible reporter, measures of mRNA for gain-of-signal activity can be used to understand the reporter gene at the transcription factor-level as they relate to the gene TR. Furthermore, this assay endpoint can be referred to as a primary readout, because this assay has produced multiple assay endpoints where this one serves a reporter gene function. To generalize the intended target to other relatable targets, this assay endpoint is annotated to the nuclear receptor intended target family, where the subfamily is non-steroidal.
# Human liver HepG2 cells are transiently transfected with multiple reporter transcription units (MRTUs) in 6-well plates using FuGene 6 reagent (Roche; 3 ml FuGene/1 mg DNA). The MRTU constructs are regulated by a cis-regulating element (promoter). […] A major difference between the CIS and TRANS system is that in CIS activities of endogenous TFs are measured, whereas the TRANS assay evaluates changes in activities of exogenous, chimeric NR-Gal4 proteins. […] At the end of 24 hour incubation, total RNA was isolated using TriZol reagent (Invitrogen). The isolated RNA is then reverse-transcribed using oligo(dT) primer and Mo-MLV reverse transcriptase (Invitrogen) with DNAse I (Ambion) treatment for 30 min. The one-tenth of the produced cDNA was amplified by PCR using Taq DNA polymerase (Invitrogen) and two reporter sequence-specific primers. The PCR products were fluorescently labeled by primer extension with 6-arboxyfluorescein (6-FAM) 5'-labeled reporter sequence-specific primer (2 min at 95 C, 20 s at 68 C and 10 min at 72 C) and these products were digested with 5U of HpaI (New England Biolabs) for 2h at 37 C. The fragments were purified using Qiaquick PCR columns (Qiagen), analyzed on an ABI 3130xL genetic analyzer (Applied Biosystems) with peak positions identified by using a set of X-rhodamine (ROX)-labeled MapMarker1000 molecular weight standards (BioVentures). The raw capillary electrophoresis data was processed using Attagraph software (Attagene).
# zebrafish Thyroid Hormone Receptor alpha (TRa), thraa (gene 30670), sequence (Q98867 whole entry, looked up, the tested form may be a part): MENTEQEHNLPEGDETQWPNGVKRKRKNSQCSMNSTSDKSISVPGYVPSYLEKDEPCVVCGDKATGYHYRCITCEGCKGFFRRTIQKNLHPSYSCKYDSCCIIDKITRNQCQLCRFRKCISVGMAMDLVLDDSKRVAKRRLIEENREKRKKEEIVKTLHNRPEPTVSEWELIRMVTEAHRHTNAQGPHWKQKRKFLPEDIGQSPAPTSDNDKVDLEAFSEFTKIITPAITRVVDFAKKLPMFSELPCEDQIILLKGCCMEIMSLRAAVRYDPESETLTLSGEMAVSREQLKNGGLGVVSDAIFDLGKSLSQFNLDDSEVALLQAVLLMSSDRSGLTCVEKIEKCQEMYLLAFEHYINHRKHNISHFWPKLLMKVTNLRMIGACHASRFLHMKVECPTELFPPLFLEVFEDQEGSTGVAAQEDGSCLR
Compound,outcome,AC50
O=S(=O)(c1ccc(Cl)cc1)c1ccc(Cl)cc1,inactive,–
Oc1ccc(-c2ccccc2)cc1,inactive,–
C[C@]12CC[C@H](O)CC1=CC[C@@H]1[C@@H]2CC[C@]2(C)C(=O)CC[C@@H]12,inactive,–
Clc1ccc(C2(Cn3cncn3)CC(Br)CO2)c(Cl)c1 (stereo not given),inactive,–
CC(C)(C)c1cc(O)ccc1O,–,54.9 µM (active)
CC(C)C1CCC(Cc2ccc(Cl)cc2)C1(O)Cn1cncn1 (stereo not given),inactive,–
COP(=O)(OC)O/C(=C\Cl)c1cc(Cl)c(Cl)cc1Cl,inactive,–
C[C@H]1CCCC(=O)CCC/C=C/c2cc(O)cc(O)c2C(=O)O1,inactive,–
Oc1c(I)cc(I)cc1I,inactive,100 µM (active)
C[C@]12CCC(=O)C[C@@H]1CC[C@@H]1[C@@H]2CC[C@]2(C)[C@@H](O)CC[C@@H]12,inactive,–
CC(=O)C=C(C)C,inactive,–
CC1(C)CCC(Cc2ccc(Cl)cc2)C1(O)Cn1cncn1 (stereo not given),inactive,–
CC12CC1(C)C(=O)N(c1cc(Cl)cc(Cl)c1)C2=O (stereo not given),inactive,–
O=C1C2(Cl)C3(Cl)C4(Cl)C(Cl)(Cl)C5(Cl)C3(Cl)C1(Cl)C5(Cl)C24Cl (stereo not given),inactive,–
